Our source for the Potency, activation and activity change, negative = inhibition values is PubChem BioAssay (NCATS).

Each structure is given as a SMILES string. Inconclusive results are not listed. A number with no mark means an inactive call. Activity calls are given as the source filed them. The call rests on the fitted dose curve; in most records, active means well fitted curve in the direction sought with a large enough effect; inconclusive means small, poorly fitted or top-dose-only effect, or another doubt; inactive means no such curve, though single readings can be large; an effect the other way counts as inactive or inconclusive.

The target in assay [1] is Rap guanine nucleotide exchange factor 3 (Homo sapiens) (UniProt O95398). As to the kind of experiment: Confirmatory qHTS for agonist of cAMP-regulated guanine nucleotide exchange factor 3 (EPAC1) (AID 1645881).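 Further: EPAC1 catalysed release of BODIPY-GDP from Rap1B seen as fluorescence loss; 100% = effect of cAMP agonist control; nearly all actives have a fitted effect of over 75% in size.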 In general terms: Quantitative high-throughput screening tests each substance at several concentrations.
Chain of Rap guanine nucleotide exchange factor 3 (Homo sapiens) (O95398 whole entry, looked up): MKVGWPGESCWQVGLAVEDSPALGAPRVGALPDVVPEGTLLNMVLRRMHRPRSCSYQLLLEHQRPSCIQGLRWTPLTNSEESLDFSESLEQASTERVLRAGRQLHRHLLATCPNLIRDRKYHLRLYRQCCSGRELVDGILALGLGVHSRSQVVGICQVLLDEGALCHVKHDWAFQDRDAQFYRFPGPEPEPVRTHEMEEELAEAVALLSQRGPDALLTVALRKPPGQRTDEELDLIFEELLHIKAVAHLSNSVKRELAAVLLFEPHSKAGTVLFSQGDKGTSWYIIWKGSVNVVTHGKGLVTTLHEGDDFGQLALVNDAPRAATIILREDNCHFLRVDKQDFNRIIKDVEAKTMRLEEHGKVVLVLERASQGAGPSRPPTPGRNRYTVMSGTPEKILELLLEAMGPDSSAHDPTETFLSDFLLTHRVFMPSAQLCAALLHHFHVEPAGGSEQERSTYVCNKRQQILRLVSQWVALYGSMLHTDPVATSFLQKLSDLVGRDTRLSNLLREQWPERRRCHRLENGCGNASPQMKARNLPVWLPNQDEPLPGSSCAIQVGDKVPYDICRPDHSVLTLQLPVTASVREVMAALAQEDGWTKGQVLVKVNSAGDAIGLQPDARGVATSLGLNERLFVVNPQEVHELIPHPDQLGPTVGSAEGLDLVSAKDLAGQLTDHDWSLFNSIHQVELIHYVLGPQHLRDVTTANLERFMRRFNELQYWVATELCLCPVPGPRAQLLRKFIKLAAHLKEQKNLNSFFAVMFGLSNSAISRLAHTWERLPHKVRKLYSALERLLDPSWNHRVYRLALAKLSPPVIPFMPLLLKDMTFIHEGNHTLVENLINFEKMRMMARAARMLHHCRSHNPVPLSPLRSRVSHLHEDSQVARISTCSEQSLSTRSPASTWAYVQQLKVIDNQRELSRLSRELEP
In assay [2] the target is Rap guanine nucleotide exchange factor 4 (Homo sapiens) (UniProt Q8WZA2). As to the kind of experiment: Confirmatory qHTS for agonist of cAMP-regulated guanine nucleotide exchange factor 4 (EPAC2) (AID 1645884).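 Further: nucleotide exchange releases bodipy-GDP from Rap1 and this lowers its fluorescence; on the % scale 0 is the no-effect control and ±100 the full control effect; nearly all actives have a fitted effect of over 65% in size.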
Chain of Rap guanine nucleotide exchange factor 4 (Homo sapiens) (Q8WZA2 whole entry, looked up): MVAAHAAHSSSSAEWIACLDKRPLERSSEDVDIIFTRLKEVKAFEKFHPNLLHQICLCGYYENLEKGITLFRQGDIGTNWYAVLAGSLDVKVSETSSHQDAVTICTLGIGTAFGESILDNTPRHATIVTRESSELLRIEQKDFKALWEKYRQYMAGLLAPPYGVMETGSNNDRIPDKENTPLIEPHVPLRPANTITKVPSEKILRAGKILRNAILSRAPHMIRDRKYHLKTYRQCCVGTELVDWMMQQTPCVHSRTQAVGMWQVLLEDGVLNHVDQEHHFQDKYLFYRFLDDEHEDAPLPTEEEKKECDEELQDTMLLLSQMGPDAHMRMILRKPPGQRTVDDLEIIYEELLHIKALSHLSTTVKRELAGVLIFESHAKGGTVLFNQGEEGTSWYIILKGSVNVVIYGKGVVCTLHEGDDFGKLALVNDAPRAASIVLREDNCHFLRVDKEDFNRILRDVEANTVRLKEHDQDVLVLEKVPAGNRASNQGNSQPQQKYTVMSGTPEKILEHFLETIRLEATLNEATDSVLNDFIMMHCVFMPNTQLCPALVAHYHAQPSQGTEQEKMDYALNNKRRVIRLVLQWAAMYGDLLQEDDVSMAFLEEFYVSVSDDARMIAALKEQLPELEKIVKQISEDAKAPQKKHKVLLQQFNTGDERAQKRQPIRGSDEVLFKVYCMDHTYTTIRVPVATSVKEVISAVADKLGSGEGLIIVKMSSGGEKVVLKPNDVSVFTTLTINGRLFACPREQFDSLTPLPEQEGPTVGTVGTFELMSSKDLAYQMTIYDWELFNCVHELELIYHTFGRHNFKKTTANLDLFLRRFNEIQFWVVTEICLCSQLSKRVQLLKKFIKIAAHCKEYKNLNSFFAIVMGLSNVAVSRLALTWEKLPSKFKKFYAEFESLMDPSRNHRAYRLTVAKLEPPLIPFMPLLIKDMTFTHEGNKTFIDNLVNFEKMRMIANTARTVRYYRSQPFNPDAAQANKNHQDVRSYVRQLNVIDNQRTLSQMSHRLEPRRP
The target is the same in assay [3]. As to the kind of experiment: Confirmatory qHTS for antagonist of cAMP-regulated guanine nucleotide exchange factor 4 (EPAC2) (AID 1645885). Further: nearly all actives have a fitted effect of over 25% in size. Further: potency means the concentration at half of the fitted maximal effect. On activity change, negative = inhibition: on the % scale 0 is the no-effect control and ±100 the full control effect.
The target in assay [4] is Rap guanine nucleotide exchange factor 3 (Homo sapiens) (UniProt O95398). As to the kind of experiment: Counterscreen qHTS for antagonist of cAMP-regulated guanine nucleotide exchange factor 3 (EPAC1) (AID 1645888). Further: % of control where 0% means no effect. A digest of the protocol: (§1)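 Measured: fluorescence of BODIPY-GDP bound to Rap1B, which falls as exchange proceeds. Conditions include 50 uM competing GDP, 5 and 30 min reads, and a later cAMP challenge for antagonist detection.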
(In general: A counterscreen serves to expose hits that act by an unwanted route or on another target.)

The target is the same in assay [5]. As to the kind of experiment: Counterscreen qHTS for agonist of cAMP-regulated guanine nucleotide exchange factor 3 (EPAC1) (AID 1645889). Further: nearly all actives have a fitted effect of over 40% in size. Further: potency means the concentration at half of the fitted maximal effect. On activation: % of control where 0% means no effect. A digest of the protocol:
as §1

In the case of `N#Cc1c(-c2ccccc2)c(C#N)c2nc3ccccc3n2c1N`, the Potency result in assay [1], in assay [2], in assay [4] and in assay [5] was “inactive” in each case. In assay [3], the Potency was 84.9 µM (active).

Turning to `O=C(O)C(Cc1c[nH]c2ccccc12)NS(=O)(=O)c1cccc(Cl)c1Cl` (stereo not given), the Potency entry in assay [1], in assay [2], in assay [3], in assay [4] and in assay [5] was “inactive” each time.

Consider `CCCCNC(=O)CN1CCN(c2ncc(NC(=O)c3ccc(Cl)cc3)cc2C(=O)O)CC1`, for which the Potency result in assay [1], in assay [2], in assay [3], in assay [4] and in assay [5] was “inactive” in each case.

As for `O=C(O)C(Cc1ccccc1)N1C(=O)/C(=C/c2cccs2)SC1=S` (stereo not given), the Potency entry in assay [1], in assay [2], in assay [4] and in assay [5] was “inactive” in each case. Further, the Potency in assay [3] is 75.7 µM (active).

As for `Cc1oc2c(cc(NS(=O)(=O)c3ccc(F)cc3)c3ccccc32)c1C(=O)O`, the Potency result in assay [1], in assay [2], in assay [4] and in assay [5] was “inactive” in each case. Moreover, the Potency in assay [3] is 75.7 µM (active).

`CCOC(=O)C(NS(=O)(=O)c1ccc(C)cc1)(C(F)(F)F)P(=O)(OCC(C)C)OCC(C)C` (stereo not given): the Potency result in assay [1], in assay [2], in assay [3], in assay [4] and in assay [5] was “inactive” in each case.

In the case of `Cc1c(C(=O)N2CCN(c3ncccn3)CC2)oc2c(Cl)cccc12`, the Potency entry in assay [1], in assay [2], in assay [3], in assay [4] and in assay [5] was “inactive” throughout.

As for `COc1ccc(-n2c(C)cc(/C=C3\SC(=O)NC3=O)c2C)cc1`, the Potency entry in assay [1], in assay [2], in assay [3], in assay [4] and in assay [5] was “inactive” throughout.

With `O=C(N/N=C/c1ccccc1O)c1cccc(C(F)(F)F)c1`, the Potency entry in assay [1] and in assay [3] was “inactive” in each case. Also, the activation was 5.14% [at 17.1 µM, percent relative to cAMP agonist control] in assay [2] and 8.8% [at 30.8 µM] in assay [5]. The activity change, negative = inhibition in assay [4] was -7.23% [at 30.8 µM].

In the case of `COc1ccc(-c2cnnc(N/N=C/c3ccc(O)c(O)c3)n2)cc1`, the Potency entry in assay [1], in assay [2], in assay [3], in assay [4] and in assay [5] was “inactive” in each case.

With `Cc1ccc(CSC2=NCCN2S(=O)(=O)c2ccc(F)cc2)cc1`, the Potency entry in assay [1] and in assay [3] was “inactive” throughout. In addition, the activation is 1.66% [at 17.1 µM, percent relative to cAMP agonist control] in assay [2] and 4.55% [at 30.8 µM] in assay [5]. For the same molecule, the activity change, negative = inhibition in assay [4] was -7.41% [at 30.8 µM].

With `Cc1cccc2sc(N(CCCN(C)C)C(=O)CCS(=O)(=O)c3ccccc3)nc12`, the Potency result in assay [1], in assay [2], in assay [3], in assay [4] and in assay [5] was “inactive” in each case.

With `CC(C)c1ccc(S(=O)(=O)Nc2ccc3c(c2)OCO3)cc1`, the Potency result in assay [1], in assay [2], in assay [3], in assay [4] and in assay [5] was “inactive” throughout.

For the molecule `O=[N+]([O-])CC(c1ccccc1)c1c[nH]c2ccccc12` (stereo not given), the Potency result in assay [1], in assay [2], in assay [4] and in assay [5] was “inactive” throughout. The Potency in assay [3] was 21.3 µM (active).

In the case of `CCOC(=O)C(C(C)C)C(N)Cc1ccc(F)cc1` (stereo not given), the Potency result in assay [1], in assay [2], in assay [3], in assay [4] and in assay [5] was “inactive” in each case.

With `Cc1nnc(-c2ccco2)c2cn(-c3cccc(Br)c3)nc12`, the Potency result in assay [1], in assay [2], in assay [3], in assay [4] and in assay [5] was “inactive” each time.

With `COc1ccccc1Cc1c(-c2ccco2)nc2cc(C)c(Br)c(C)n12`, the Potency entry in assay [1] and in assay [3] was “inactive” each time. The activation was 3.49% [at 17.1 µM, percent relative to cAMP agonist control] in assay [2] and 13.6% [at 30.8 µM] in assay [5]. The activity change, negative = inhibition in assay [4] is -0.951% [at 30.8 µM].

For the molecule `Cc1ccc2nc(-c3ccco3)c(Cc3cccc(Cl)c3)n2c1`, the Potency entry in assay [1] and in assay [3] was “inactive” each time. The activation is 2.28% [at 17.1 µM, percent relative to cAMP agonist control] in assay [2] and 14.3% [at 30.8 µM] in assay [5]. Moreover, the activity change, negative = inhibition in assay [4] is -5.77% [at 30.8 µM].

With `Cc1cc(N2CCN(c3cccc(C(F)(F)F)c3)CC2)n2nc(-c3ccccc3C)nc2n1`, the Potency entry in assay [1], in assay [2], in assay [3], in assay [4] and in assay [5] was “inactive” each time.

Take `Cc1ccc2nc(-c3ccccc3)c(Cc3cccc(F)c3)n2c1`: the Potency result in assay [1], in assay [2], in assay [4] and in assay [5] was “inactive” each time. In assay [3], the Potency is 0.426 µM (active).

Regarding `N#Cc1c(SCC(=O)Nc2cccc(C(F)(F)F)c2)sc2c(O)cc(=O)[nH]c12`, the Potency result in assay [1] and in assay [3] was “inactive” each time. Further, the activation in assay [2] is 0% [at 17.1 µM, percent relative to cAMP agonist control]; in assay [5] it was 17.2% [at 30.8 µM]. In assay [4], the activity change, negative = inhibition was -10.8% [at 30.8 µM].

Regarding `CCOc1cccc(C(=O)Nc2ccc3oc(Cc4ccc(Cl)cc4)nc3c2)c1`, the Potency entry in assay [1] and in assay [3] was “inactive” each time. In addition, the activation in assay [2] is 0% [at 17.1 µM, percent relative to cAMP agonist control]; in assay [5] it was 18.7% [at 30.8 µM]. Also, the activity change, negative = inhibition in assay [4] is -8.02% [at 30.8 µM].

`CC(=O)Nc1ccc(NC(=S)NC(=O)/C=C/c2ccco2)cc1`: the Potency entry in assay [1], in assay [2], in assay [3], in assay [4] and in assay [5] was “inactive” each time.

As for `CCOc1ccc2nc(NC3=NC(c4ccc(OC)cc4)CC(=O)N3)nc(C)c2c1` (stereo not given), the Potency entry in assay [1] and in assay [3] was “inactive” in each case. The activation in assay [2] was 2.86% [at 17.1 µM, percent relative to cAMP agonist control]; in assay [5], 10.5% [at 30.8 µM]. Besides, the activity change, negative = inhibition in assay [4] is -8.36% [at 30.8 µM].

As to `O=C(NCc1cccc(Cl)c1)c1ccc(S(=O)(=O)Nc2cccc(C(F)(F)F)c2)cc1`, the Potency result in assay [1], in assay [2], in assay [3], in assay [4] and in assay [5] was “inactive” in each case.

For the molecule `CCOC(=O)C1=C(CC)OC(N)=C(C#N)C1c1ccc(F)cc1F` (stereo not given), the Potency result in assay [1], in assay [2], in assay [3], in assay [4] and in assay [5] was “inactive” in each case.

Take `CC1=C(C(=O)OC(C)C)C(c2ccc(C)o2)C(C(=O)OC(C)C)=C(C)N1`: the Potency result in assay [1], in assay [2], in assay [4] and in assay [5] was “inactive” in each case. Moreover, the Potency in assay [3] is 30.1 µM (active).

Consider `Fc1cccc(Cc2c(-c3ccc(Cl)cc3)nc3ccc(Cl)cn23)c1`, for which the Potency entry in assay [1] and in assay [3] was “inactive” throughout. Further, the activation in assay [2] was 7.12% [at 17.1 µM, percent relative to cAMP agonist control]; in assay [5] it was 23% [at 30.8 µM]. The activity change, negative = inhibition in assay [4] was -4.02% [at 30.8 µM].

As for `Oc1ccc(NCc2ccc(OCc3ccccc3Cl)cc2)cc1`, the Potency result in assay [1], in assay [2], in assay [3] and in assay [4] was “inactive” in each case. For the same molecule, the Potency in assay [5] was 56.2 µM (active).

On to `Fc1ccc(-c2nc3ccc(Br)cn3c2Cc2cccc(F)c2)cc1`, for which the Potency result in assay [1], in assay [2], in assay [3], in assay [4] and in assay [5] was “inactive” each time.

On to `CCn1c(C(=O)N2CCc3ccccc3C2)cc2sccc21`, for which the Potency entry in assay [1], in assay [2], in assay [4] and in assay [5] was “inactive” in each case. In assay [3], the Potency was 53.6 µM (active).

On to `CC(C)C[C@H]1COCCS(=O)(=O)N1Cc1cccc(Cl)c1`, for which the Potency result in assay [1] and in assay [3] was “inactive” throughout. The activation in assay [2] was 5.51% [at 17.1 µM, percent relative to cAMP agonist control]; in assay [5], 2.08% [at 30.8 µM]. Further, in assay [4], the activity change, negative = inhibition is -14.3% [at 30.8 µM].

As to `Cc1ccc(-c2nn(-c3ccccc3)cc2C=C2SC(=S)N(CCS(=O)(=O)O)C2=O)cc1`, the Potency result in assay [1] and in assay [3] was “inactive” throughout. The activation was 6.87% [at 17.1 µM, percent relative to cAMP agonist control] in assay [2] and 28% [at 30.8 µM] in assay [5]. The activity change, negative = inhibition in assay [4] is -16.5% [at 30.8 µM].

`Cc1ccccc1OCC(=O)Nc1ccccc1N1CCC(C)CC1`: the Potency entry in assay [1], in assay [2], in assay [4] and in assay [5] was “inactive” in each case. The Potency in assay [3] is 42.6 µM (active).

As for `C[C@H](c1ccccc1)N1C[C@H](COCc2ccccc2)Oc2cc(N3CC[C@@H](O)C3)ccc2S1(=O)=O`, the Potency result in assay [1] and in assay [3] was “inactive” throughout. Also, the activation in assay [2] is 10.3% [at 17.1 µM, percent relative to cAMP agonist control]; in assay [5], 20% [at 30.8 µM]. The activity change, negative = inhibition in assay [4] was -15.5% [at 30.8 µM].

Regarding `CCOc1ccc(-n2c(C)nc3cc(C(=O)NCc4ccc(C)cc4)ccc32)cc1`, the Potency entry in assay [1], in assay [2], in assay [3], in assay [4] and in assay [5] was “inactive” in each case.
